High-throughput results: PubChem, National Center for Advancing Translational Sciences (NCATS)
FLuc inh – qHTS Assay for Inhibitors of Firefly Luciferase | Luciferin 4-monooxygenase (Photinus pyralis), P08659 | AID 411, 2009 | Potency, µM (series often up to 57.1 µM), without a hit: at the top dose activity change, negative = inhibition, usual class: inhibitors | hit rate 2.2% among 72,000 | purified firefly luciferase, luminescence, 8 min; also: nearly all actives have a fitted effect of over 40% in size
Target sequence (P08659 whole entry, looked up): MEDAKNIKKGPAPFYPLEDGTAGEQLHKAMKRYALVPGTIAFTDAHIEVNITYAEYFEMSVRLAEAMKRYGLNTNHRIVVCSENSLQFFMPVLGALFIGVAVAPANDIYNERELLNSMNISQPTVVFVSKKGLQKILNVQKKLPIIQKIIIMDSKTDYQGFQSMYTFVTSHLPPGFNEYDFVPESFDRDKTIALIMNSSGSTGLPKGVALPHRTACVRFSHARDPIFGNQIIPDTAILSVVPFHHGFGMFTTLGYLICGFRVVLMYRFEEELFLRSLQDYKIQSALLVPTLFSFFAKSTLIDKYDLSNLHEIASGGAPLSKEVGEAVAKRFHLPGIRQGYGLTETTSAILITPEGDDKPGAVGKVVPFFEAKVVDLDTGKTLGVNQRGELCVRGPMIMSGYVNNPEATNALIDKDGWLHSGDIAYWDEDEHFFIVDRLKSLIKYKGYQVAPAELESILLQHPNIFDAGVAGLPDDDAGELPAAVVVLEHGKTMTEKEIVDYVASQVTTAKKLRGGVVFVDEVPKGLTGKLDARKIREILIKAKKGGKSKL
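Inhibition of light generation by firefly luciferase from ATP and luciferin was profiled with concentration-response curves per sample, ATP held at 10 uM within the enzyme's linear range. Plates were read by luminescence after an 8-minute ambient incubation.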
p53ts 39C kill – qHTS Screen for Compounds that Selectively Target Cancer Cells with p53 Mutations: Cytotoxicity of p53ts Cells at the Nonpermissive Temperature; hit rate 1.5% among 130,000; H1299-p53A138V viability at 39C, ATP luminescence, 24 h; AID 902, 2007; Potency, µM (titrated, usually from 46.1 µM), inactives show at the highest dose activity change, negative = cell killing, usual class: cytotoxic; also: nearly all actives have a fitted effect of over 55% in size
p53ts 32C tox – qHTS Screen for Compounds that Selectively Target Cancer Cells with p53 Mutations: Cytotoxicity of p53ts Cells at the Permissive Temperature | H1299-p53A138V at 32C, ATP luminescence viability, 24 h | Potency, µM (titrated, usually from 46.1 µM), for inactives: at the highest dose activity change, negative = cytotoxicity, most hits filed as cytotoxic | hit rate 0.93% among 130,000;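 also: 0% = DMSO and -100% = full killing by reference compound; nearly all actives have a fitted effect of over 55% in size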
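Viability by ATPlite luminescence after 24 h compound treatment (up to 46 uM) at the permissive 32C. Cells are H1299 carrying p53 A138V. Scale runs from DMSO basal to 100 uM tamoxifen as full kill; AC50 from Hill fits.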
* hit, by the source's call; ? = inconclusive; . = no result shown; [ ] = another dose, or the depositor's remark. In the library only some 2.5% were active in any assay of this set; here they are far more common. Calls follow the shape of the dose curve; as a rule, active = well fitted curve in the direction sought with a large enough effect; inconclusive = small, poorly fitted or top-dose-only effect, or another doubt; inactive = no such curve, though single readings can be large; an effect the other way counts as inactive or inconclusive. Unless noted, % is scaled to controls: 0 for no effect and ±100 for the full control effect; potency is read from the fitted curve at half-maximal effect.

SMILES	FLuc inh	p53ts 39C kill	p53ts 32C tox
O=C1CCCC=C1[C@H](O)CCCCBr	1%[11.4 µM]	7%[9.22 µM]	-1%[9.22 µM]
CCOc1ccc(CNC(=O)c2ccccc2NC(=O)c2nsc3ccccc23)cc1	.	10µM*	?
Cn1cc(-c2cc3n(n2)CCC(=O)N3CCCC(=O)NCc2ccc(Cl)cc2)c2ccccc21	.	13µM*	?
Clc1ccccc1-c1nnc(-c2ccccc2CNc2ccc(Br)cc2)o1	.	-12%	3%
COc1ccc(CC(=O)Nc2cccc(-c3nnc(-c4cccc(C)c4)o3)c2)cc1OC	?	?	13µM*
COc1ccc(N2CCN(C(=O)COc3ccc4ccccc4c3)CC2)cc1	0%	4%	11%
COc1cc(NC(=O)CSc2ccc(-c3sc(-c4ccccc4)nc3C)nn2)cc(OC)c1	.	-9%	-2%
COc1ccc(CNC(=O)CSc2c3c(nc4ccc(Cl)cc24)CCCC3)cc1	.	20%	-4%
CC(=O)OCC1OC(C#CC2=CCCCC2)C=CC1OC(C)=O (stereo not drawn)	.	-4%[9.22 µM]	4%[9.22 µM]
Cc1ccc(OCC(=O)Nc2cccc(C)n2)c(C)c1	16µM*	?	?
O=C(NCCN1CCCCC1)c1ccc(Cn2c(SCc3ccc(F)cc3)nc3cccnc32)cc1	.	7.9µM*	7.9µM*
O=C(O)c1ccc2nc(-c3cc4cccc(O)c4oc3=O)[nH]c2c1	.	?	10µM*
CCc1cc2cc(C(=O)Nc3ccc(F)cc3)sc2s1	.	11%	9%
COc1cccc(CNC(=O)c2cccc(NC(=O)c3nsc4ccccc34)c2)c1	.	?	-18%
O=C(O)c1cc(-c2ccc3cc4c(cc3c2)OCO4)nc2ccccc12	2.5µM*	1.3µM*	1.6µM*
O=C(c1cc2ccccc2o1)c1cccs1	?	0%	-12%
N[C@@H](Cc1c[nH]c2ccccc12)C(=O)NCC(=O)O	1%[11.4 µM]	.	.
Cc1nc(-c2ccccc2)sc1-c1ccc(SCC(=O)NCc2ccccc2Cl)nn1	.	-17%	-3%
COc1cc(/C=C(\C#N)c2nc3ccccc3[nH]2)ccc1OCc1cccc(C(F)(F)F)c1	.	3.2µM*	13µM*
OC(CN1CCN(c2ccccn2)CC1)Cn1c2ccccc2c2ccccc21 (stereo not drawn)	-1%	-25%	-7%
COc1ccc(-n2ncc3c(NCc4ccco4)ncnc32)cc1	.	-20%	?
Cc1onc(-c2ccccc2)c1C(=O)OCC(=O)c1ccccc1	0%	8%	-8%
COc1ccc(CCN2C(=O)CN(C3CCCCCC3)C(=O)C2c2ccc(C)cc2)cc1OC (stereo not drawn)	.	-27%	-3%
COc1ncc2nc(-c3ccc(F)cc3)c(=O)n(-c3ccccc3)c2n1	1%[11.4 µM]	-5%	5%
Cc1nc2ncnn2c(N2CCN(C(c3ccccc3)c3ccccc3)CC2)c1C	1%	20µM*	?
SMILES	FLuc inh	p53ts 39C kill	p53ts 32C tox
COc1ccc(-c2cc(C(F)(F)F)nc(N3CCCCCC3)n2)cc1	3%	0%	-13%
O=C(Nc1ccccc1)c1cccc(N2C(=O)CCC2=O)c1	-2%	17%	5%
CN(C(=O)CSc1cn(CC(=O)N2CCCC2)c2ccccc12)c1ccccc1	.	24%	8%
CCOc1ccc(NC(=O)c2cccc3c2C(=O)N(Cc2cccnc2)C3)cc1	4µM*	?	?
COc1ccccc1Cn1c(-c2ccco2)nc2nc3ccccc3nc21	3.2µM*	-13%	-9%
COc1ccccc1-c1c(C)nn2c(N3CCN(c4ccc(F)cc4)CC3)cc(C)nc12	.	-12%	2%
COc1ccc(Cc2nnc(SCC(=O)Nc3ncc(C)s3)o2)cc1	0%	2%	0%
CCCCN1C(=O)c2[nH]nc(-c3ccccc3O)c2C1c1ccc(OCc2ccccc2)c(OC)c1 (stereo not drawn)	.	-11%	25%
CCCC(=O)Nc1cccc(-c2nc3cc(C)c(C)cc3o2)c1C	.	2.5µM*	2µM*
CC1(C)[C@@H]2CC[C@@](C)(C2)[C@H]1OC(=O)c1ccccc1C(=O)O	3%[11.4 µM]	-10%[9.22 µM]	-6%[9.22 µM]
COc1ccc(-c2nsc3c(N4CCN(S(=O)(=O)c5ccccc5)CC4)ncnc23)cc1	3%	-3%	3%
Cc1c(Cl)cccc1NC(=O)CSc1cc(-c2ccccc2)ncn1	.	-20%	?
Nc1nc(Cl)nc2c1ncn2[C@@H]1O[C@@H](CO)[C@@H](O)[C@H]1O	0%	13µM*	16µM*
COc1cccc(Cn2c(=O)c(-c3ccc(Cl)cc3)nc3cncnc32)c1	-1%[11.4 µM]	?	-26%
Cn1c(-c2ccccc2)cnc1SCc1nc2ccccc2c(=O)[nH]1	5µM*	?	13µM*
Cc1nn(-c2ccccc2)c(C)c1C(=O)Nc1nnc(-c2ccco2)o1	2%	-27%	-2%
O=C(Nn1cnnc1)c1cc(-c2ccccn2)nc2ccccc12	-26%	-17%	-25%
COc1ccc(-c2noc(-c3ccccc3Cl)n2)cc1OC	16µM*	?	-29%
COc1ccc(OC2C=CC(C#Cc3ccc(C(C)(C)C)cc3)OC2CO)cc1 (stereo not drawn)	.	?	-19%[9.22 µM]
Cc1ccc(CSc2nnc(-c3cccs3)n2C)cc1	-2%	-1%	-6%
Cc1cccc(NC(=O)c2ccccc2C(=O)O)c1	0%	3%	2%
CC(C)=C[C@H]1[C@@H](C(=O)Oc2ccccc2C(C)C)C1(C)C	1%[11.4 µM]	11%[9.22 µM]	10%[9.22 µM]
Cc1ccccc1C(=O)Nc1cccc(NC(=O)c2ccc(C(C)(C)C)cc2)c1	.	13µM*	10µM*
CCCC(=O)Nc1ccc(-c2nc3cc(C)c(C)cc3o2)cc1	?	6%	-6%
COc1cc(OC)cc(C(=O)N2CCN(C(=O)COc3ccc4ccccc4c3)CC2)c1	10µM*	?	?
SMILES	FLuc inh	p53ts 39C kill	p53ts 32C tox
CCn1c(NCc2c[nH]c3ccccc23)nc2ccccc21	-20%	-12%	-6%
Cc1ccc(C2CCN(C(=O)Nc3ccc(Cl)c(Cl)c3)C2)cc1 (stereo not drawn)	.	-7%	18%
CCc1ccc(C(=O)c2cn(CC(=O)Nc3ccc4c(c3)OCO4)c3ccc(Cl)cc3c2=O)cc1	.	13µM*	-28%
CCN(CCNC(=O)C1CCN(Cc2nc(-c3ccc(Cl)cc3)oc2C)CC1)c1ccccc1	-1%	?	25µM*
CCOC(=O)N1CCc2c(sc(NCc3cc(OC)ccc3OC)c2C(=O)Nc2cc(OC)ccc2OC)C1	.	8%	18%
Cc1ccc(S(=O)(=O)Nc2cc(Cl)c3oc4c(c3c2)C(=O)CC(C)(C)C4)cc1	.	0%	-1%
Cn1c(/N=C/c2ccc3c(c2)OCO3)nc2ccccc21	2.5µM*	-2%	-5%
COc1cc(C)cc(OC)c1/C=C\C(=O)O	3%[11.4 µM]	1%[9.22 µM]	-3%[9.22 µM]
Cc1ccc(-c2nc(CS(=O)CC(=O)N3CCN(c4cccc(Cl)c4)CC3)c(C)o2)cc1 (stereo not drawn)	.	13µM*	-7%
CN(C)c1ccc(-c2nccc(NCc3cccs3)n2)cc1	0.5µM*	5µM*	7.9µM*
O=C(Nc1ccc(F)c(F)c1)c1ccc2c(c1)OCO2	?	-18%	-25%
Cc1oc(-c2ccc(Cl)cc2)nc1CS(=O)CC(=O)N1CCN(c2cccc(C(F)(F)F)c2)CC1 (stereo not drawn)	.	-10%	-10%
COc1ccc(-c2cc(C(N)=O)nc(N3CCCCCC3)n2)cc1	7.9µM*	10µM*	7.9µM*
Cc1noc(C)c1-c1nccc(N2CCN(C)CC2)n1	-3%[2.29 µM]	-12%	8%
